Shown are actives, neighbours in structure and some others; about 12% of the full set was active somewhere.
G9a inh: qHTS Assay for Inhibitors of Histone Lysine Methyltransferase G9a | actives 8.8% (n = 350,000) | G9a H3K9 monomethylation, AlphaScreen, 2 h | AID 504332, 2011 | Histone-lysine N-methyltransferase EHMT2 (Homo sapiens), Q96KQ7 | Potency, µM (top dose mostly 102 µM), without a hit: at the top dose activity, negative = inhibition, usual class: inhibitors; also: % is scaled to controls: 0 for no effect and ±100 for the full control effect; nearly all actives have a fitted effect of over 75% in size
Target sequence (Q96KQ7 913-1193 limits assumed): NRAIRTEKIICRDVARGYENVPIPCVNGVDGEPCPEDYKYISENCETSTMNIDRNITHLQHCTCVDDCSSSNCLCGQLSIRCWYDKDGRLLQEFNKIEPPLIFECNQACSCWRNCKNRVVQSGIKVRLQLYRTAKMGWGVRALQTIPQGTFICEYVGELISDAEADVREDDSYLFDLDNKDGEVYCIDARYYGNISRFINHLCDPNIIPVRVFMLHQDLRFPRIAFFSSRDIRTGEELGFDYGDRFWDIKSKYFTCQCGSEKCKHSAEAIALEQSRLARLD
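Using a bead-based AlphaScreen, monomethylated H3K9 product from 2 h room-temperature reactions (G9a 20 nM, peptide 500 nM, SAM 20 uM) was detected with 0.5 ug/mL rabbit anti-H3K9me1 antibody.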
Sfp inh: qHTS Assay for Inhibitors of Bacillus subtilis Sfp phosphopantetheinyl transferase (PPTase). 4'-phosphopantetheinyl transferase ffp (Bacillus subtilis), Q9F4F7. Biochemical Sfp PPTase activity, qHTS. Potency, µM, without a hit: largest response in the series, negative = inhibition, most hits filed as inhibitors. actives 3.5% (n = 310,000). AID 1490, 2009;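 also: the enzyme is Sfp with the accession as filed and its product quenches rhodamine fluorescence; 0% = enzyme reaction without inhibitor and -100% = no enzyme wells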
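With Hepes-Na pH 7.6 buffer containing 10 mM MgCl2, Sfp (15 nM) modified BHQ-2-YbbR (12.5 uM) using rhodamine-CoA (5 uM). Two reads 30 minutes apart at 525/598 nm yielded each well's rate.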
JMJD2A Tudor inh: qHTS Assay for Inhibitors of JMJD2A-Tudor Domain | AlphaScreen JMJD2A-Tudor / H3K4me3 peptide binding | actives 4.4% (n = 390,000) | Potency, µM (top dose mostly 114 µM), for inactives: top-dose activity change, negative = inhibition, actives largely listed as inhibitors | Lysine-specific demethylase 4A (Homo sapiens), O75164; also: % is scaled to controls: 0 for no effect and ±100 for the full control effect; nearly all actives have a fitted effect of over 50% in size
BAZ2B inh: qHTS Assay for Inhibitors of BAZ2B. Bromodomain adjacent to zinc finger domain protein 2B (Homo sapiens), Q9UIF8. AlphaScreen BAZ2B-H3K14Ac peptide displacement. Potency, µM (highest dose often 114 µM), for inactives: top-dose activity change, negative = inhibition, actives largely listed as inhibitors. actives 4.4% (n = 360,000); also: % is scaled to controls: 0 for no effect and ±100 for the full control effect; nearly all actives have a fitted effect of over 60% in size
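Protein-peptide AlphaScreen: BAZ2B 50 nM, b-H3K14Ac 50 nM, 1x PBS pH 7.4 + 0.01% Tween-20. Preincubation 30 min RT; cpd 30 min RT (top 110 uM); beads 20 min RT, light-protected.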
HP1b chromo inh: HTS for Inhibitors of HP1-beta Chromodomain Interactions with Methylated Histone Tails; AlphaScreen HP1-beta / biotin-H3K9me3 peptide binding; AID 540317, 2011; actives 0.56% (n = 390,000); Potency, µM (doses to about 114 µM), without a hit: at the top dose activity change, negative = inhibition, usual class: inhibitors; also: nearly all actives have a fitted effect of over 70% in size
Target sequence (P83916 whole entry, looked up): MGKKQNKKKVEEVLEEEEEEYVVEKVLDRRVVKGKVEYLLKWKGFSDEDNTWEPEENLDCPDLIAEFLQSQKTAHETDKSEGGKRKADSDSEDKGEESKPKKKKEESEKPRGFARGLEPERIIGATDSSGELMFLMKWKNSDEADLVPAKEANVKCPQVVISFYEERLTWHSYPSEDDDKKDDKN
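HP1-beta protein (50 nM final) preincubated 30 min at room temperature with biotinylated H3(1-18)K9me3 peptide (50 nM) in PBS pH 7.4, 0.01% Tween-20, then compound added for 30 min. AlphaScreen streptavidin donor/nickel chelate acceptor beads (10 ug/mL final), 30 min dark, luminescence read.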
* marks the source's active call; other numbers are inactive results; ! = repeats disagree; [ ] = dose if it differs, or a comment. Calls follow the shape of the dose curve; as a rule, active = well fitted curve in the direction sought with a large enough effect; inconclusive = small, poorly fitted or top-dose-only effect, or another doubt; inactive = no such curve, though single readings can be large; an effect the other way counts as inactive or inconclusive. Potency is read from the fitted curve at half-maximal effect.

`CCN(CC(=O)Nc1ccc(S(=O)(=O)N2CCOCC2)cc1)Cc1ccccc1` gave G9a inh -34.2%[12.7 µM], JMJD2A Tudor inh -9.9%, BAZ2B inh 15.2% and HP1b chromo inh 1.4%.
Screening Cc1ccc(S(=O)(=O)c2nnn3c2nc(N2CCCCC2)c2sccc23)cc1 returned G9a inh -25.6%[59 µM], JMJD2A Tudor inh -24.9%, BAZ2B inh -9.1% and HP1b chromo inh 30.7%.
Screening Cc1ccc(C(=O)Nc2ccccc2N2CCCC2)cc1S(=O)(=O)N1CCOCC1 returned G9a inh 6.5%[12.7 µM], JMJD2A Tudor inh -29.2%, BAZ2B inh inconclusive and HP1b chromo inh 8.0%.
`CC(=O)Nc1sc(N/N=C\c2ccccc2F)nc1-c1cccs1` gave G9a inh 10µM*, Sfp inh -30.0%, JMJD2A Tudor inh inconclusive, BAZ2B inh -4.0% and HP1b chromo inh inconclusive.
For Cc1ncsc1CCC(=O)N1CCCC(Nc2ccc(C(C)C)cc2)C1 (centres undefined) the results were G9a inh 50.1µM*, Sfp inh 19.6%, JMJD2A Tudor inh -24.8%, BAZ2B inh -36.9% and HP1b chromo inh 15.8%.
Screening CCOc1cccc(C(=O)Nc2nnc(-c3ccco3)s2)c1 returned G9a inh 56.2µM*, Sfp inh -10.0%, JMJD2A Tudor inh -16.0%, BAZ2B inh inconclusive and HP1b chromo inh 53.2%.
For Cn1cccc1CC(=O)N/N=C/c1cccc2ccccc12 the results were G9a inh -35.5%[12.7 µM], Sfp inh -9.7%, JMJD2A Tudor inh -26.2%, BAZ2B inh -14.0% and HP1b chromo inh 12.1%.
For CCOC(=O)CC1=CC(C)(CC(=O)OCC)C(C#N)(C#N)C(N)=C1C#N (centres undefined) the results were G9a inh -31.4%[12.7 µM], Sfp inh 16.3%, JMJD2A Tudor inh -11.8%, BAZ2B inh -12.3% and HP1b chromo inh 35.0%.
Cc1[nH]c2ccccc2c1C1C(c2ccccc2)=NN=C(C(C)C)N1O (centres undefined) was read as G9a inh 6.31µM*, Sfp inh -0.6%, JMJD2A Tudor inh -33.8%, BAZ2B inh -30.6% and HP1b chromo inh 0.6%.
CC(=O)Nc1ccc(NC(=O)CN(c2ccc(C(C)C)cc2)S(=O)(=O)c2ccccc2)cc1 was read as Sfp inh -1.4%, JMJD2A Tudor inh -12.3%, BAZ2B inh 0.8% and HP1b chromo inh 13.0%.
CCOC(=O)Cc1nn(C)c(=O)c2ccccc12 was read as G9a inh -4.8%[59 µM], Sfp inh 19.3%, JMJD2A Tudor inh -1.8%, BAZ2B inh 4.0% and HP1b chromo inh 6.5%.
Cn1c(CNc2ccccc2)nc2ccccc21 was read as G9a inh -25.7%, Sfp inh 7.3%, JMJD2A Tudor inh -17.0%, BAZ2B inh -9.8% and HP1b chromo inh 37.8%.
For CN1CCN(c2ccc(NC(=S)NC(=O)c3cccc4ccccc34)cc2)CC1 the results were G9a inh 22.4µM*, Sfp inh -24.9%, JMJD2A Tudor inh inconclusive, BAZ2B inh 35.5µM* and HP1b chromo inh inconclusive.
CN(c1ccccc1)S(=O)(=O)c1ccc(NC(=S)NC(=O)C2CC2)cc1 was read as G9a inh inconclusive, Sfp inh 5.7%, JMJD2A Tudor inh inconclusive, BAZ2B inh -28.9% and HP1b chromo inh -15.1%.
Screening C=CCn1c(=O)c2ccccc2n2c(SCc3nc4ccccc4s3)nnc12 returned G9a inh 12.6µM*, Sfp inh 19.2%, JMJD2A Tudor inh -5.2%, BAZ2B inh -13.8% and HP1b chromo inh 52.5%.
Screening CCOC(=O)N1CCC(NC(=O)c2ccc3c(c2)N(Cc2ccccc2C)C(=O)c2ccccc2S3=O)CC1 (centres undefined) returned G9a inh 1.9%[59 µM], JMJD2A Tudor inh -27.9%, BAZ2B inh -19.9% and HP1b chromo inh 7.4%.
Screening CCc1cc2c(SCC(=O)N3CCCC3=O)ncnc2s1 returned G9a inh 16.1%[59 µM], JMJD2A Tudor inh -9.0%, BAZ2B inh 11.0% and HP1b chromo inh 48.9%.
CCC(C)C(NC(=O)C(CC(C)C)NC(=O)C(CO)NC(=O)C1CCC(=O)N1)C(=O)OC (centres undefined) was read as G9a inh 23.0%, Sfp inh 11.2%, JMJD2A Tudor inh 7.9%, BAZ2B inh -18.0% and HP1b chromo inh 47.9%.
`O=C(N/C(=C/c1ccco1)C(=O)N1CCOCC1)c1cccs1` gave Sfp inh -9.4%, JMJD2A Tudor inh -14.5%, BAZ2B inh -12.5% and HP1b chromo inh 20.6%.
Cc1cc(C)cc(NC(=O)CCc2c(C)nc3c(c2C)c(=O)n(C)c(=O)n3C)c1 was read as G9a inh -12.0%[59 µM], JMJD2A Tudor inh -4.7%, BAZ2B inh -10.1% and HP1b chromo inh 62.2%.
For Cc1[nH]c2ccc(C(=O)OCCN(C)C)cc2c1C the results were G9a inh inconclusive, Sfp inh 0.9%, JMJD2A Tudor inh inconclusive, BAZ2B inh -10.6% and HP1b chromo inh -11.0%.
`CC(C)[C@H](NC(=O)c1ccccc1)C(=O)OCC(=O)Nc1ccc(Cl)cc1C(F)(F)F` gave G9a inh 20.9%[59 µM], Sfp inh 16.4%, JMJD2A Tudor inh 0.7%, BAZ2B inh -16.7% and HP1b chromo inh 26.2%.
`O=C(Nc1ccc2snnc2c1)N1CCOCC1` gave G9a inh inconclusive, Sfp inh -10.8%, JMJD2A Tudor inh -5.5%, BAZ2B inh 8.7% and HP1b chromo inh 21.1%.
CN(C)Cc1c(O)ccc2ccccc12 was read as G9a inh 7.94µM*, Sfp inh 6.0%, JMJD2A Tudor inh 5.1%[11.4 µM], BAZ2B inh -17.8% and HP1b chromo inh 36.2%.
COC(=O)C1=C(C(=O)OC)SC2(S1)C(C(=O)OC)=C(C(=O)OC)SC1=C2c2cccc(C)c2NC1(C)C was read as G9a inh 31.6µM*, Sfp inh 2.8%, JMJD2A Tudor inh inconclusive, BAZ2B inh inconclusive and HP1b chromo inh -21.7%.
`Cc1ccc(Cn2nnc3sc4c(c3c2=O)CCC(C)C4)cc1` (centres undefined) gave G9a inh 7.5%[59 µM], JMJD2A Tudor inh -3.1%, BAZ2B inh -2.4% and HP1b chromo inh 28.2%.
Screening Nc1cc([N+](=O)[O-])cc2oc(-c3ccccc3)cc12 returned G9a inh 25.0%[0.501 µM], Sfp inh 1.2%, JMJD2A Tudor inh 12.6µM*, BAZ2B inh 10µM* and HP1b chromo inh inconclusive.

Screening results deposited in PubChem BioAssay by National Center for Advancing Translational Sciences (NCATS).
